In all, about 33,000 sequences were measured (“E-score (-0.5 to 0.5)”: median about -8e-05, highest 2% from about 0.23 on). The sample holds the highest values, similar sequences and a random draw of the others, so the mix is not that of the screen.
target: T1, Nrg2 (UniProt P38082); assay: PBM E-score (8-mer binding enrichment) (E-score (-0.5 to 0.5)); higher = stronger / more preferred TF binding; settings: protein concentration: 100 nM; construct: GST-full length
T1 sequence: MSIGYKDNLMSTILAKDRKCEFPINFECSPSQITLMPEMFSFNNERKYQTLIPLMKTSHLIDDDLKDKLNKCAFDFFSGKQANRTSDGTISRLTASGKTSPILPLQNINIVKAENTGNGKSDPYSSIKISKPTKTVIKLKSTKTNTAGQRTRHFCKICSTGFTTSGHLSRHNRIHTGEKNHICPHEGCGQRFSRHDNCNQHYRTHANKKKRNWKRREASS
Description: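 Universal 'all 10-mer' protein binding microarrays (Agilent AMADID 015681) probed with GST-tagged S. cerevisiae TFs (full-length or DBD) made by in vitro transcription/translation (PURExpress), about 100-200 nM. Bound TF was detected with fluorescent anti-GST. Each ungapped 8-mer (which stands for itself and its reverse complement) is scored by the PBM enrichment score (E-score), a modified Wilcoxon-Mann-Whitney statistic from -0.5 to +0.5, computed with the Universal PBM Analysis Suite. Scale: above 0.35 generally sequence-specific binding.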

Sequence	PBM E-score
TATAAATA	0.255
CTATTCAA	0.0974
CGGCAGAA	0.154
AACTTTGT	0.251
ACCCTGAT	0.249
CTACTGAA	0.029
GTTGCCAA	0.0119
CACCTCGA	0.256
AGGGACAC	0.204
CCCCGCGG	0.0578
AAAACGGC	0.112
CCCAGCAA	0.0725
CGCAATAA	0.211
AATCGAGT	0.0016
AGCAGCCA	0.0226
ACATAAAC	0.0128
AAATTGGT	0.268
AGTGAAGC	0.054
AACGCGAA	0.249
CGTTCCGC	-0.00432
GGGCATAA	0.109
GCCTGAGC	-0.213
CTTAGTCA	-0.0736
AGGGACCA	0.35
ATCCTTGC	-0.0413

Sequence	PBM E-score
CGCGCGGC	0.296
GGAAACAA	0.105
ATCCAAAT	0.0165
ACTAGTAT	0.246
AATCGCGG	0.162
GCAGTGGC	-0.173
TACCCTGA	0.265
GCTACGCA	-0.108
ACGAACCA	0.235
GAATTCGC	0.141
CGCTTGAG	-0.0135
AGGGTACA	0.181
CATGGTCA	0.236
CAGGGCCA	-0.0826
GGCATGCA	-0.113
ATGGGTTA	0.0918
CCAGTTTC	0.0541
AAATATTA	0.247
ACCGTTAC	-0.118
TGATAGCA	0.14
AAGTTTCA	0.149
AAACCATC	0.103
CAACCGCG	0.271
CGCAACTA	0.244
CTAATAAA	0.259

Sequence	PBM E-score
ATCTATGG	-0.0899
TCAATTCA	0.102
ATTAGTGA	0.114
CAGGGACA	0.371
AGTCAGGA	0.0134
CAATTCCA	-0.0703
AGTATTTA	0.0065
ATAGGAAC	-0.0698
CAGGCGCG	0.231
GATCAACA	-0.0582
CATCCACA	0.0702
ACCCTGCA	0.376
GAACCCCC	-0.322
ACTATATA	0.23
CATATTAG	0.124
CGCAGCTA	-0.0329
AACAGGCC	-0.202
AGGCATCC	-0.161
AATCGCCA	0.0545
AAAAATAT	0.101
CAGTACTC	-0.171
GCAAGAGA	-0.12
CTCGCGAC	0.192
ATTAGTTC	0.158
CTAAATAC	0.0507

Sequence	PBM E-score
AACGCGCA	0.0385
ATCCGAAC	0.0668
AAGGAGAC	-0.156
GCGCTTCC	-0.0589
TACACGAA	0.18
CCATGCCC	-0.111
ATGAAGTG	0.235
AATATTCG	0.177
CGCGGGCC	0.176
CGGGTCGC	-0.0689
ATCCAGGG	0.349
AGGACAGA	0.0623
ATTAACTA	0.136
AAATTGTA	0.0349
CATTAATA	0.155
ATAATTGA	0.276
AGTGACTA	-0.133
TAGTTTCA	0.258
GCCCAAGC	0.106
GTATGATA	0.281
CCACGGAA	0.00928
ATGCGCAT	0.368
CCATGCAG	0.155
CATTTCGC	0.184
GCGCACGC	-0.0951

Sequence	PBM E-score
TCCGGCCA	0.00685
AACTGTCC	-0.0683
AGGGCCCA	0.359
CCCGCAAG	-0.15
AGGGGCCC	0.276
CCGTTCAG	0.00062
TGTTTGAA	-0.00474
AGTTCGAG	0.223
ACCCAGGA	-0.227
ATGTAGTA	0.154
CTCTAGCC	-0.283
CTATATTC	0.0669
AACATCGG	-0.137
GCCTGGTA	0.0618
ATTTCCAA	-0.0757
CATCAATC	-0.0356
AACCTCAG	0.072
GTTTGTGA	-0.00935
AGCTTTCG	-0.106
GAACAGAA	0.0366
AGCGTCGG	-0.0319
AAGCCCTC	-0.132
CAGTATGG	0.0291
GTACTAGA	-0.00429
CCGCAGAG	-0.193

Sequence	PBM E-score
CAAGAACC	0.172
GCGGCCAA	-0.133
TCCTGAAA	-0.0476
AATAGTTA	0.0707
CATGGTAC	0.00349
GCGCGGGA	0.0263
GTACGTCA	-0.102
GAGGGCAC	-0.111
ATACAAAA	0.218
AAGGGCAT	-0.139
AACCTATG	-0.101
CTTAACGA	0.123
TCCACCGA	-0.0753
CGCATGCG	0.0387
ATCAAAAG	0.00066
ATTACAGG	0.312
CTGTCGAC	-0.0435
AATATAAG	0.258
AGTCAAGG	-0.174
AGCAAGAA	0.0497
AAATAGAT	0.27
GAAATGAA	0.29
ACCTATAC	-0.044
ATATAGTA	0.155
TATCGAAA	0.255

Sequence	PBM E-score
GACCAAGA	0.0552
AACGGATG	-0.00493
GAAAAATC	0.099
TAATCAGA	0.133
ACTTGAAA	-0.108
ATATTAAC	0.176
AAATTGCA	0.232
CAATCCAC	-0.0677
AGTGCACG	0.0226
AGGGACTC	-0.0325
CATCTAAC	-0.152
CTGGGGTC	0.015
CACTAATA	0.133
AACTGCAT	0.232
ATTTTGAC	0.232
ATTGCAAT	0.243
CCTTCACC	-0.0756
CGGCGCGC	0.256
CACCATGA	-0.00138
AACAAACA	0.22
CCCCAGAA	-0.0495
GTATGGCA	0.0816

From the supplement of paper PMC3334620
